# Experimental data taken from PubChem BioAssay.
# Calls of active or inactive are those of the source.
# Assays:
# [1] = test system: PRMT1 (protein arginine N-methyltransferase 1); assay: small molecules binding arginine methyltransferase PRMT1 – biochemical, small-molecule microarray, 635 nm fluorescence, primary screen (AID 1088); settings: higher = more signal;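 further: binding of Prmt1 protein to compounds spotted on small-molecule microarray slides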
# [2] = growth effects on S. cerevisiae YJM789 – YJM789 clinical isolate, OD600, 24 h, basal, primary screen (AID 1089); settings: higher = more signal, called active from +8 up or from −8 down;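 further: growth of clinical yeast isolate S. cerevisiae YJM 789 seeded 1000 cells per well; test concentration not given here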
# [3] = S. pombe growth modifiers, basal conditions – strain 972, OD600, 24 h, no modulator, primary screen (AID 1090);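 further: basal condition with compound alone and no growth modifier present; test concentration not given here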; settings: S. pombe 972 growth, higher = more signal, called active from +8 up or from −8 down
# [4] = budding yeast growth modifiers under rapamycin – strain BY4716, OD600, 96 h, primary screen (AID 1091); further: test concentration not given here; settings: S. cerevisiae BY4716 + rapamycin, higher = more signal, called active from +8 up or from −8 down
# [5] = target: Torsin-1A-interacting protein 2 (Homo sapiens) (UniProt Q8NFQ8); assay: small molecules binding lysate-expressed LULL1 – cell lysate, human LULL1 lysate, 635/667 nm fluorescence, primary screen (AID 1092); settings: small-molecule microarray, hLULL1 lysate binding, 635 nm fluorescence; higher = more signal;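 further: probe is lysate of COS7 cells overexpressing human LULL1; score merges per-feature 667 nm fluorescence with signal-to-noise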
# Torsin-1A-interacting protein 2 (Homo sapiens), sequence (Q8NFQ8 whole entry, looked up): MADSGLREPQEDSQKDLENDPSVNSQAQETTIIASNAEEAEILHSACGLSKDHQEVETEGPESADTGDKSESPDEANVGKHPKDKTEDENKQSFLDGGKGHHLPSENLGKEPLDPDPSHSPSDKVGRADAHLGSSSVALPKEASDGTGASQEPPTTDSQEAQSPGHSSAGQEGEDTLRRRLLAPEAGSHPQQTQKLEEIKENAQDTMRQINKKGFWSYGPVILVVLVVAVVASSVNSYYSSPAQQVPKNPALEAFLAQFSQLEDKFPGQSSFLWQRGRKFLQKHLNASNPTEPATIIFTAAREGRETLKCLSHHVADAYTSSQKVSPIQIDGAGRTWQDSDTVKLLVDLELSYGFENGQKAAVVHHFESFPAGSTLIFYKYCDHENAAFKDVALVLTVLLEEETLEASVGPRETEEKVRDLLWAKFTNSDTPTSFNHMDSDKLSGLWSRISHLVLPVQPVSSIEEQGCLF
# [6] = optical density change of DRC41 E. coli – strain DRC41, OD650, 24 h, E. coli filamentation project, primary screen (AID 1093);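 further: MC1000 strain lacking acrAB efflux and sulA so SOS filamentation is blocked; test concentration not given here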; settings: E. coli DRC41 growth, higher = more signal, called active from +8 up or from −8 down
# [7] = probe aLefty2 binding to arrayed compounds – biochemical, biotinylated probe, 635/667 nm fluorescence, primary screen (AID 1094); settings: small-molecule microarray, higher = more signal;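 further: score merges spot fluorescence near 667 nm with spot signal-to-noise ratio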
# [8] = test system: Noggin (protein binding on small-molecule microarray); assay: small molecules binding Noggin protein – biochemical, 635/667 nm fluorescence, primary screen (AID 1095); settings: 635 nm fluorescence, higher = more signal;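 further: score merges 667 nm feature fluorescence with signal to noise over triplicate slides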
# [9] = target: Neurogenic locus notch homolog protein 3 (Homo sapiens) (UniProt Q9UM47); assay: small molecules binding NOTCH3 protein – biochemical, 635/667 nm fluorescence, primary screen (AID 1096); settings: small-molecule microarray, 635 nm fluorescence, higher = more signal
# Neurogenic locus notch homolog protein 3 (Homo sapiens), sequence (Q9UM47 whole entry, looked up): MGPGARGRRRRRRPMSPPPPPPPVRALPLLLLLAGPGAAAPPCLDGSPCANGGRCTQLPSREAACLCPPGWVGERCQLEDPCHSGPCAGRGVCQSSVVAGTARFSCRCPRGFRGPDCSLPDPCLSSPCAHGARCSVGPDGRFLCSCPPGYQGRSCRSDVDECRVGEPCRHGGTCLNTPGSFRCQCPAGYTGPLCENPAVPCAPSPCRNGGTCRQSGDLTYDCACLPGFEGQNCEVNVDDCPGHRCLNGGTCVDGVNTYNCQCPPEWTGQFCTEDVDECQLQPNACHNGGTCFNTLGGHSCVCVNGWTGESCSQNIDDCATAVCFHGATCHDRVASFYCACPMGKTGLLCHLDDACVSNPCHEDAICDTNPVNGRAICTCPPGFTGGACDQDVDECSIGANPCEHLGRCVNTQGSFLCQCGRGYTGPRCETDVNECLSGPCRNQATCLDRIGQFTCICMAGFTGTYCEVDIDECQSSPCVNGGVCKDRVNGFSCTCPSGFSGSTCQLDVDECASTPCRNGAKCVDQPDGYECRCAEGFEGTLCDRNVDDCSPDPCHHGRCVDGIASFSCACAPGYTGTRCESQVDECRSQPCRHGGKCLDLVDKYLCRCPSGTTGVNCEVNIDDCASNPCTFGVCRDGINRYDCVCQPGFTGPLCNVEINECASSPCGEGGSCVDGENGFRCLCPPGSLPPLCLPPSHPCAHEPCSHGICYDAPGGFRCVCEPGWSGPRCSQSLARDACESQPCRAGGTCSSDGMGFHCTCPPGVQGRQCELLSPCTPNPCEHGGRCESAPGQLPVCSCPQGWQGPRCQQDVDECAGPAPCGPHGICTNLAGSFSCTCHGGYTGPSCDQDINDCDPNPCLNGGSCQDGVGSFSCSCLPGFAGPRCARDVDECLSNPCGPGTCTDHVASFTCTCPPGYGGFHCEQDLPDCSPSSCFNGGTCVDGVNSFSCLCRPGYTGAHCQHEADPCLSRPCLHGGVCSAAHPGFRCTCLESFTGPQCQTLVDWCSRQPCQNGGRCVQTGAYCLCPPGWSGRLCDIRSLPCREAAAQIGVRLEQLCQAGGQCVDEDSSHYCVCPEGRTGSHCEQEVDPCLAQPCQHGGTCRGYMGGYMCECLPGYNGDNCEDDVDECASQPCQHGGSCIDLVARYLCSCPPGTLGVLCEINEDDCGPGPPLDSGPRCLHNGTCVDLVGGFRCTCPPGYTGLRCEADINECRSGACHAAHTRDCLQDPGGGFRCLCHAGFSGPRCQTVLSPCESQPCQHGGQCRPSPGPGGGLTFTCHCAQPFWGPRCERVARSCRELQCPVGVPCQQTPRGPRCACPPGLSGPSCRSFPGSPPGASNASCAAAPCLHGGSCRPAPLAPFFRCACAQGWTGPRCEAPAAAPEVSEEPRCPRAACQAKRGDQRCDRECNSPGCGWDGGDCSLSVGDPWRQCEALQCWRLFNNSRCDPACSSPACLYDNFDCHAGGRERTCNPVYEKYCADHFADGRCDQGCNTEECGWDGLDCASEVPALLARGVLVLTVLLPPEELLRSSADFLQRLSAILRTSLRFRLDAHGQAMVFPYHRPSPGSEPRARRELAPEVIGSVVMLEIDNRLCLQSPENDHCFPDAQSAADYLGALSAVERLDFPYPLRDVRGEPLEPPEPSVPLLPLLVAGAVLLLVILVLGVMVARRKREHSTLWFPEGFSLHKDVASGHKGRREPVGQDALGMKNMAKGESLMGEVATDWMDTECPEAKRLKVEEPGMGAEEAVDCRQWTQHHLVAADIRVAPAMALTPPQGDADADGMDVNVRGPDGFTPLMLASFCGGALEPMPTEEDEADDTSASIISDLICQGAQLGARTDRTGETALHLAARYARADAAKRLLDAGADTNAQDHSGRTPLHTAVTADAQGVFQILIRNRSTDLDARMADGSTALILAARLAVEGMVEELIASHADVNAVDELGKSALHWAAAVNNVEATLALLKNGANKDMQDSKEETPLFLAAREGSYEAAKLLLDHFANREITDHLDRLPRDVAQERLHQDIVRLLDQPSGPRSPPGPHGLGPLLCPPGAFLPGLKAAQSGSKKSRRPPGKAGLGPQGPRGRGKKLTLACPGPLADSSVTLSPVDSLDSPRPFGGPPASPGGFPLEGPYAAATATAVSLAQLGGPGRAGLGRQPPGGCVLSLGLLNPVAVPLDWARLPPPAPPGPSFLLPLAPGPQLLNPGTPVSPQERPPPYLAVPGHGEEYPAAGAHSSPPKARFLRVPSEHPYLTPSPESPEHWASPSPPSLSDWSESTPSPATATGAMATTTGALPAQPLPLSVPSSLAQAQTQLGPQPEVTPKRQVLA
# [10] = probe aEGFR binding to arrayed compounds – biochemical, biotinylated probe, 635/667 nm fluorescence, primary screen (AID 1097); settings: small-molecule microarray, higher = more signal;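 further: probe is a biotinylated anti-EGFR antibody binding compounds printed on slides; score combines fluorescence near 667 nm and signal to noise of each spot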
# [11] = test system: Plasmodium falciparum Sir2 (PF13_0152, Sir2A); assay: Plasmodium falciparum Sir2A binding compounds – biochemical, small-molecule microarray, 635 nm fluorescence, primary screen (AID 1098); settings: fluorescence 635 nm, higher = more signal;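 further: score merges spot fluorescence intensity with its signal-to-noise ratio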
# [12] = probe aDKK1 binding to arrayed compounds – biochemical, biotinylated probe, 635/667 nm fluorescence, primary screen (AID 1099); settings: small-molecule microarray, higher = more signal;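 further: score merges 667nm spot fluorescence with signal to noise across triplicate slides; reference of the scale not given here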
# [13] = probe aCHRDL2 binding to arrayed compounds – biochemical, biotinylated probe, 635/667 nm fluorescence, primary screen (AID 1100); settings: small-molecule microarray, higher = more signal
# [14] = change in splice reporter luminescence, either direction, cell-based, HEK293, spliceosome inhibition project, primary screen (AID 1101); settings: HEK293 splicing luciferase reporter, 24 h, higher = more signal, called active from +8 up or from −8 down;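 further: HEK293 cells carrying a splicing-competent luciferase reporter gene; test concentration not given here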
# [15] = target: Fibroblast growth factor 10 (Homo sapiens) (UniProt O15520); assay: compounds binding fibroblast growth factor 10 – biochemical, small-molecule microarray, 635 nm fluorescence, primary screen (AID 1102); settings: FGF10 binding, fluorescence 635 nm, higher = more signal
# Fibroblast growth factor 10 (Homo sapiens), sequence (O15520 whole entry, looked up): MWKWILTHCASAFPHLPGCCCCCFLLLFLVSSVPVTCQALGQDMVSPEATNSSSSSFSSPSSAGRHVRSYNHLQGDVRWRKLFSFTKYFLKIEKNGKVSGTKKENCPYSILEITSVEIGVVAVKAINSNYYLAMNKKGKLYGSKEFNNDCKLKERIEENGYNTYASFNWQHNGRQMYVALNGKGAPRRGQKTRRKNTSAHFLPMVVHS
# [16] = test system: glycogen synthase kinase-3 (GSK3A per assay name; protocol says GSK3B); assay: compounds binding glycogen synthase kinase-3 – biochemical, small-molecule microarray, 635 nm fluorescence, GSK3A, primary screen (AID 1103); settings: fluorescence 635 nm, higher = more signal; further: the record names both GSK3A and GSK3B
# [17] = target: Epidermal growth factor receptor (Homo sapiens) (UniProt P00533); assay: compounds binding epidermal growth factor receptor – biochemical, small-molecule microarray, 635 nm fluorescence, primary screen (AID 1104); settings: EGFR binding, higher = more signal;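 further: score merges 667 nm emission intensity with spot signal to noise over triplicate slides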
# Epidermal growth factor receptor (Homo sapiens), sequence (P00533 whole entry, looked up): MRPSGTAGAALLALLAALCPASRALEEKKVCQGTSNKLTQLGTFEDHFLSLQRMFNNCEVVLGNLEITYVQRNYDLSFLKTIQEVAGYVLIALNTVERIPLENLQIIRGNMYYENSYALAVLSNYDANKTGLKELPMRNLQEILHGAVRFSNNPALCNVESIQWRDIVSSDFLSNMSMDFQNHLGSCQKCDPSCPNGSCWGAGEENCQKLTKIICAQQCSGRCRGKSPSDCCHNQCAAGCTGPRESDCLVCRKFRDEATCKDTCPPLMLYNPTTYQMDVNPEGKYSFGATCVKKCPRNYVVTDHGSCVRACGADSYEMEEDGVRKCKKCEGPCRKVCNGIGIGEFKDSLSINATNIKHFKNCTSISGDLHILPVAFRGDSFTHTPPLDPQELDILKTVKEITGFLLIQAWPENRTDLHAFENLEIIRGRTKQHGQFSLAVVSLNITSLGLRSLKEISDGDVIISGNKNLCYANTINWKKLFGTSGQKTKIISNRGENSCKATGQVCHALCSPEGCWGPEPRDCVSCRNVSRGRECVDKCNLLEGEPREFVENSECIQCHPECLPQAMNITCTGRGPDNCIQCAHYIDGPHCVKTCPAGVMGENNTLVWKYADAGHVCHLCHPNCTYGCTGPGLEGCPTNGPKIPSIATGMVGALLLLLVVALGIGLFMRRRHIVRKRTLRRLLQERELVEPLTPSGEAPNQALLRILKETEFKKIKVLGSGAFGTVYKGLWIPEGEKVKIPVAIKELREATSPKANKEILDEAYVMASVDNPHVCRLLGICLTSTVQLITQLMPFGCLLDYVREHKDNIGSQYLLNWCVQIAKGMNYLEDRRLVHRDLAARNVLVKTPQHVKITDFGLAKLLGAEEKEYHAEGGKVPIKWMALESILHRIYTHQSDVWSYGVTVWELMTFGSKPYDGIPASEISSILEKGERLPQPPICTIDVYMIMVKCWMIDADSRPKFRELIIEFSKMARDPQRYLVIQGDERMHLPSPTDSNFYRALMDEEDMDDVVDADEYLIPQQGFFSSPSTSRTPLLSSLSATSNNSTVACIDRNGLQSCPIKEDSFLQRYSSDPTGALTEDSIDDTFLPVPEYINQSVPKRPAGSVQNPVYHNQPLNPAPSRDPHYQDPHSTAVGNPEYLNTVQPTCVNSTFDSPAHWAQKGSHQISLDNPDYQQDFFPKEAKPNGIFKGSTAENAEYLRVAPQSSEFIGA
# [18] = target: Follistatin-related protein 3 (Homo sapiens) (UniProt O95633); assay: compounds binding follistatin-related protein 3 – biochemical, small-molecule microarray, 635 nm fluorescence, primary screen (AID 1105); settings: FSTL3 binding, higher = more signal;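 further: score merges emission near 667 nm and signal to noise per printed spot across three slides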
# Follistatin-related protein 3 (Homo sapiens), sequence (O95633 whole entry, looked up): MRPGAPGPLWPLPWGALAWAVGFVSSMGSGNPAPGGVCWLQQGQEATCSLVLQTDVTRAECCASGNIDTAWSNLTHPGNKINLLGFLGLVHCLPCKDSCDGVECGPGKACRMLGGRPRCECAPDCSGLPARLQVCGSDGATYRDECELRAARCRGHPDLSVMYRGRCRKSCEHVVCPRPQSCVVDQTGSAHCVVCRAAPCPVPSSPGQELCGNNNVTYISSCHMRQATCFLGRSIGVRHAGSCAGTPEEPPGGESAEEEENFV
# [19] = target: Dickkopf-related protein 1 (Homo sapiens) (UniProt O94907); assay: small molecules binding DKK1 protein – biochemical, small-molecule microarray, 635 nm fluorescence scan, primary screen (AID 1106); settings: higher = more signal;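 further: score merges emission near 667 nm with signal to noise over three replicate slides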
# Dickkopf-related protein 1 (Homo sapiens), sequence (O94907 whole entry, looked up): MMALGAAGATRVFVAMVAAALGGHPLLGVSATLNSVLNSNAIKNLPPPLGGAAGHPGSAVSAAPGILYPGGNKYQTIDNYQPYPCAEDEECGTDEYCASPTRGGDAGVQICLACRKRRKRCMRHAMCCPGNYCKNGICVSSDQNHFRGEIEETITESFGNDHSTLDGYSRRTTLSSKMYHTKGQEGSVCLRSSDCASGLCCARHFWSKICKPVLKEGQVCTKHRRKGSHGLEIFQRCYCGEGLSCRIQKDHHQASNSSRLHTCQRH
# [20] = test system: Inhibin beta A chain (activin A); assay: small molecules binding activin A – biochemical, small-molecule microarray, 635 nm fluorescence scan, primary screen (AID 1107); settings: INHBA, higher = more signal;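 further: mouse activin A protein probed at 4.33 µg/mL on printed slides; score merges bound-protein fluorescence near 667 nm with spot signal-to-noise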
SMILES,composite z-score [1],z-score [2],z-score [3],z-score [4],composite z-score [5],z-score [6],composite z-score [7],composite z-score [8],composite z-score [9],composite z-score [10],composite z-score [11],composite z-score [12],composite z-score [13],z-score [14],composite z-score [15],composite z-score [16],composite z-score [17],composite z-score [18],composite z-score [19],composite z-score [20]
CON=C[C@@H](C)[C@H](OCc1ccccc1)C(C)C,-1.25,0.0195 (inactive),-0.596 (inactive),0.772 (inactive),-0.618,-0.718 (inactive),-0.149,0.314,-0.154,-0.158,-0.187,-0.152,-0.225,-0.829 (inactive),0.0578,-0.594,0.327,0.122,0.312,0.216
C#CCCCON=C1C[C@@H](O)[C@@H](O)[C@@H]2[C@@H]3C(=O)N(c4ccc(F)cc4F)C(=O)[C@@H]3CC[C@H]12,1.43,-0.989 (inactive),-1.41 (inactive),-1.5 (inactive),2.13,0.534 (inactive),-0.226,0.844,0.793,-0.0187,0.87,-0.177,-0.86,-1.35 (inactive),0.947,0.678,0.403,0.432,0.978,-0.185
CO[C@H]1COC(=O)[C@@H](C)COC(=O)[C@@H](OCc2ccccc2)C=C[C@@H]1C,0.0714,1.3 (inactive),-0.204 (inactive),1.03 (inactive),-0.424,0.075 (inactive),-0.357,0.172,-0.165,-0.0363,0.212,-0.439,-0.514,0.232 (inactive),-0.162,-0.227,-0.0072,-0.13,0.348,0.18
Cc1ccc(S(=O)(=O)N[C@@H]2COC(=O)[C@@H](C)COC(=O)CC=C[C@H]2C)cc1,-0.496,1.19 (inactive),0.227 (inactive),1.02 (inactive),-0.548,-0.266 (inactive),-0.183,0.49,0.702,-0.182,0.154,-0.324,-0.352,0.00914 (inactive),0.424,0.513,0.545,0.66,0.56,0.13
COc1ccc(O[C@H]2C=C[C@@H](c3ccccc3)O[C@@H]2COC(=O)CCC(C)=NOC[C@@H](O)[C@H]2O[C@@H]3OC(C)(C)O[C@@H]3[C@H]2O)cc1,1.34,0.671 (inactive),0.0839 (inactive),-0.37 (inactive),1.48,0.875 (inactive),-0.103,1.41,0.763,-0.0592,0.933,-0.206,-0.633,0.17 (inactive),0.766,0.87,0.615,0.847,0.551,0.437
